PubChem BioAssay AID493231 (Broad Institute, 2011)
Potency and affinity values are given separately. The source made the active and inactive calls. No rule for the calls is given here.

target: Acyl-homoserine lactone acylase PvdQ (Pseudomonas aeruginosa (strain ATCC 15692 / DSM 22644 / CIP 104116 / JCM 14847 / LMG 12228 / 1C / PRS 101 / PAO1)) (UniProt Q9I194); experiment: P. aeruginosa PvdQ acylase inhibitors, dose response, biochemical, fluorescence, plate reader and imaging, cherry-picks (AID 493231); settings: purified PvdQ acylase, fluorogenic substrate; series mostly up to 10 µM;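 also: more negative values mean stronger inhibition of the acylase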
Sequence (Q9I194 whole entry, looked up): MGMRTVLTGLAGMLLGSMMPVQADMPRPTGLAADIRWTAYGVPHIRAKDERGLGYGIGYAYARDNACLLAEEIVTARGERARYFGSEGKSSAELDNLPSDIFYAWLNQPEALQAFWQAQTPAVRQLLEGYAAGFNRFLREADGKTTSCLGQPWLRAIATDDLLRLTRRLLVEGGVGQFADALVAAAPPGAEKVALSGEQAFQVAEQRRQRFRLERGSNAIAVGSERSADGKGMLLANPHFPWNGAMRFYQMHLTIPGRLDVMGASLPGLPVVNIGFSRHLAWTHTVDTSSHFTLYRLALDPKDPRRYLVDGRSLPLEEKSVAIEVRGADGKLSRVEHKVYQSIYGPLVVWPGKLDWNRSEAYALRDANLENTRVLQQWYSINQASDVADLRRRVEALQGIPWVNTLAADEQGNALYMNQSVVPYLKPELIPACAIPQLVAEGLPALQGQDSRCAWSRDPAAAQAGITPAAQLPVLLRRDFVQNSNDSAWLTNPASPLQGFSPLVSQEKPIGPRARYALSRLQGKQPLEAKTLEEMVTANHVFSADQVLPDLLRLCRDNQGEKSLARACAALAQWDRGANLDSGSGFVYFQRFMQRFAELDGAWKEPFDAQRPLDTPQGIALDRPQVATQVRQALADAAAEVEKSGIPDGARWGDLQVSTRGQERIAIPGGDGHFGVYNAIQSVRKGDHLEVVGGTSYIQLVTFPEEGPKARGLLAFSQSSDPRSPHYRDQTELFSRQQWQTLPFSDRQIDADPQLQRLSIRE

outcome, inactive:
C=CCC1S/C(=N/N=C/c2cccs2)NC1=O (centres undefined)
Clc1ccc2nc3c4ccccc4cnn3c2c1
C=CCn1c(=O)/c(=C/c2ccc(C)o2)s/c1=C(/C#N)C(=O)c1ccccc1
C=CCNC(=S)NNC(=O)C(CC(C)C)CC(C)O (centres undefined)
CCOC(=O)c1ccc(N2Cc3ccccc3C2=NC(=O)c2ccncc2)cc1
CS(=O)(=O)c1ccc2sc(NC(=O)c3cc4ccccc4o3)nc2c1
CCCCNc1c(C(=O)OCC)c(=O)[nH]c2ccccc12
O=C1CCC(=O)N1CCSC(=S)N1CCSCC1
COc1ccc(OC)c(C(=O)c2oc3ccccc3c2NC(C)=O)c1
Cc1ccc(N(c2ncnc(N)c2[N+](=O)[O-])C2CCCCC2)cc1
CSC(=S)N/N=C/c1ccccc1
CC(C)(C)OC(=O)N(CCc1ccccc1)Cc1ccccc1OCc1cccc(NC(=O)C2CC2)c1
N#Cc1cc([N+](=O)[O-])ccc1Oc1cccc(/C=N/NC(=O)c2cccc(Cl)c2)c1
CN1CCN(C(=O)c2cccn(Cc3ccc(C(F)(F)F)cc3)c2=O)CC1
CC(=O)Nc1nc(-c2ccc(Cl)cc2)ns1
Cc1ccc(SCC(=O)Nc2ccc(F)cc2[N+](=O)[O-])cc1C
O=C(NCCc1ccc2c(c1)OCCO2)c1ccccc1F
COc1ccc(CC(=O)NNC(=S)NCC2CC2)cc1OC
N#C/C(C(=S)Nc1ccccc1)=C1/NN=C(N2CCOCC2)N1c1ccccc1
